Consider 28 molecules from PubChem BioAssay.

In the test the target is Neurogenic locus notch homolog protein 3 (Homo sapiens) (UniProt Q9UM47). Briefly: NOTCH3 binders on small-molecule microarray, primary screen, biochemical, 635/667 nm fluorescence (AID 1096). Conditions: NOTCH3 binding, 635 nm fluorescence, higher = more signal.
Sequence of Neurogenic locus notch homolog protein 3 (Homo sapiens) (Q9UM47 whole entry, looked up): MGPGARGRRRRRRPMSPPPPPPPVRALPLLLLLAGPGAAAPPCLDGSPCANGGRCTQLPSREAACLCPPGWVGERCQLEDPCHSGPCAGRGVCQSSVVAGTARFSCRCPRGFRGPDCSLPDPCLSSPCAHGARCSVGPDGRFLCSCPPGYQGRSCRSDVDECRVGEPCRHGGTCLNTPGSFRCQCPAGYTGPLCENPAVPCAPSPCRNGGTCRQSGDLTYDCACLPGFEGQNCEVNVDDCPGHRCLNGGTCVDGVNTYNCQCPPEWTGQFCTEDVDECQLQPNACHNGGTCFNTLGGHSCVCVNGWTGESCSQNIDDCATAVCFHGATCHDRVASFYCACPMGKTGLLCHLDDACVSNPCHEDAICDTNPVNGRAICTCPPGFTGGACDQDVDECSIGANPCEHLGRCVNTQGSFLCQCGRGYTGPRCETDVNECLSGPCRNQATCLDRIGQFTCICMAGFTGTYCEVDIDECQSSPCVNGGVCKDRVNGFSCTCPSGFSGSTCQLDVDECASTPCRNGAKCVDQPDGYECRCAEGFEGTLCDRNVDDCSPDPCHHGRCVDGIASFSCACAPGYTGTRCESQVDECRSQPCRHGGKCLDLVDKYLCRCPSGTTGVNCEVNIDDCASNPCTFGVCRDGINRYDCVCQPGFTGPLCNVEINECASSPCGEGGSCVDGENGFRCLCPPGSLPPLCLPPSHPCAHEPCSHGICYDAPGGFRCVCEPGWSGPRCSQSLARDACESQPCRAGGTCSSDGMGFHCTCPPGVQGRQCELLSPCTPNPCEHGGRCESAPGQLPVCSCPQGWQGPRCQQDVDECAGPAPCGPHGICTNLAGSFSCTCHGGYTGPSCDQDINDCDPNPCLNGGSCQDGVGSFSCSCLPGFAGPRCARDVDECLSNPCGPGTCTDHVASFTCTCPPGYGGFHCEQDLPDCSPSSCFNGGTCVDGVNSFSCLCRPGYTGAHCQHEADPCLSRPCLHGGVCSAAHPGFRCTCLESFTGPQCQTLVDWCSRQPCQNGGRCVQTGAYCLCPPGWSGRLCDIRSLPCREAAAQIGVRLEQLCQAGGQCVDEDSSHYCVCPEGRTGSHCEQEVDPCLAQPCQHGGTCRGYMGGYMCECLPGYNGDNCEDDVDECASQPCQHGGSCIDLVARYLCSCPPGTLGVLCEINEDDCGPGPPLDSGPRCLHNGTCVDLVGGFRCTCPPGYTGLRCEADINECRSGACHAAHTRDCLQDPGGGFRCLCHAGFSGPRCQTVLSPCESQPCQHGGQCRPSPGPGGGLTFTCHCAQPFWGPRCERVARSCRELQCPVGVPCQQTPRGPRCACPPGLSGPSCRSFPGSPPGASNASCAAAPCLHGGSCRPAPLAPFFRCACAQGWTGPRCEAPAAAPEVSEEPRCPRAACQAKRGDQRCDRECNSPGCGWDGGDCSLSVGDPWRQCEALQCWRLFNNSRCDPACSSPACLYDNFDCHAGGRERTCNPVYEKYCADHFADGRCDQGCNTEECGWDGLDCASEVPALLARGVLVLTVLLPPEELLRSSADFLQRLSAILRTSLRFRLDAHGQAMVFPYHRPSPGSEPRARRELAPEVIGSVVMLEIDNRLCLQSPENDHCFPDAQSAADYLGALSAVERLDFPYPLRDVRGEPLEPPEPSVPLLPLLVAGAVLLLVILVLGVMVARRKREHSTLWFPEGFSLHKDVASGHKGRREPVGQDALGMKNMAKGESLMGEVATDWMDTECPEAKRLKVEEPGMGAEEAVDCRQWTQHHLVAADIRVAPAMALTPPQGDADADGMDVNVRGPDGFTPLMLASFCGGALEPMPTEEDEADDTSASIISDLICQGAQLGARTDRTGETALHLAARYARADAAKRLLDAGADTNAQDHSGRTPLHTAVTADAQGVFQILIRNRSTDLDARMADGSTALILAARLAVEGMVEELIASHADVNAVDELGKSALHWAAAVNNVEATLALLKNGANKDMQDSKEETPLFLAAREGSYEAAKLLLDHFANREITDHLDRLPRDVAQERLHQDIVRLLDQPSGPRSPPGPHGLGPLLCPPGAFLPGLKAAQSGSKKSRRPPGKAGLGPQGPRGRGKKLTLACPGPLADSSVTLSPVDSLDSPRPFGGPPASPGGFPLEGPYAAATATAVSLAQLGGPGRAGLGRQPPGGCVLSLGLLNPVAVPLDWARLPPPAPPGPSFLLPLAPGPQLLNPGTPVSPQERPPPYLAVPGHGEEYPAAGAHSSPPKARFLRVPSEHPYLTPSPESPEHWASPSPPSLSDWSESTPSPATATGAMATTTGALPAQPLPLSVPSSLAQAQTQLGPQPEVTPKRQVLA
`CC(C)C(O)C1C=CC2C(=O)N(C)C(=O)C2N1Nc1ccccc1` (stereo not drawn) yielded a composite z-score of 0.707.
`Cc1c(NC(=O)/C(C#N)=C/C=C/c2ccc(N(C)C)cc2)c(=O)n(-c2ccccc2)n1C`: the composite z-score came to 0.739.
The figure for `COc1cc(CO)cc(I)c1O[C@H]1C=C(C(=O)NCCO)C[C@@H](N(Cc2ccc(F)cc2)C(=O)C2CCCO2)[C@@H]1O` (stereo partly drawn) is -0.331; for `O=C1C[C@@](C(=O)NCC(F)(F)F)(c2ccc([N+](=O)[O-])cc2)[C@@H](c2ccc(CO)cc2)N1C1CCCCC1` it is 0.823.
The figure for `COC(=O)Cn1c(C(=O)N2CCCC2)cc2c1C[C@H]1CN(C(=O)c3ccccc3)[C@@](Cc3ccc(F)cc3)(C(=O)OC)[C@@H]21` is -0.251.
With `O=C(CS)NCCCCCCNC(=O)[C@H]1C[C@H]2C(=O)N[C@@H](Cc3ccccc3)C(=O)N2[C@H]1c1cccc(OCCO)c1` the figure was 1.02.
`COc1cc2c(cc1OC)CN(C(=O)[C@H]1[C@@H]3C(=O)O[C@@H](c4ccccc4)[C@@H](c4ccccc4)N3[C@@H](c3ccc(OCCO)cc3)[C@]13C(=O)Nc1ccc(C#CC4(O)CCCCCC4)cc13)CC2` yielded a composite z-score of 1.09.
With `O=C1O[C@H](c2ccccc2)[C@H](c2ccccc2)N2[C@H]1[C@@H](C(=O)O)[C@]1(C(=O)Nc3ccccc31)[C@H]2c1ccc(O)cc1` the figure was -0.188; with `CC(=O)N1Cc2ccccc2C[C@]2(N=C(c3ccc(OCCCO)cc3)O[C@@H]2c2ccccc2)C1=O`, 1.07.
With `Cc1ccc(S[C@]2(C(=O)O)CC(=O)N(Cc3ccccc3Cl)[C@@H]2c2ccc(CO)cc2)cc1` the figure was -0.944; with `COc1c(C)cc(-c2cc3c(c(-c4ccccc4)n2)[Si](C(C)C)(C(C)C)OC3)cc1C`, -0.263.
With `O=C(CCCCCCC(=O)Nc1ccccc1)N/N=C/c1ccccc1` the figure was -0.783; with `CCOC(=O)C[C@H]1[C@H](OC(=O)Cc2ccc3c(c2)OCO3)[C@@H](NC(=O)C2CCCCC2)c2cc(OCCCO)ccc2N1C(=O)c1ccc2ccccc2n1`, 1.09; with `O=C(NC1CC1)[C@@H]1c2ccccc2C(=O)N(Cc2ccccc2)[C@H]1c1ccc(CO)cc1`, -0.0341.
Molecule `NC(N)=NCc1cn(CCc2c[nH]c3ccccc23)nn1` returned a composite z-score of 0.646.
Take `COCCCNC(=O)[C@@]1(Sc2ccc(C)cc2)CC(=O)N(Cc2cc(C(F)(F)F)cc(C(F)(F)F)c2)[C@@H]1c1ccc(CO)cc1`: the composite z-score was 0.715.
The figure for `O=C1O[C@@H](c2ccccc2)[C@@H](c2ccccc2)N2[C@@H](c3ccc(O)cc3)[C@]3(C(=O)Nc4ccc(C#CC5=CCCCC5)cc43)[C@@H](C(=O)N3CCN(c4ncccn4)CC3)[C@H]12` is 1.15.
Take `COCCOC(=O)N1C(=O)[C@@]2(c3cc(C#CC4=CCCCC4)ccc31)[C@H](c1ccccc1OCCO)N1[C@H](c3ccccc3)[C@H](c3ccccc3)OC(=O)[C@H]1[C@@H]2C(=O)N1CCc2cc(OC)c(OC)cc2C1`: the composite z-score is 1.08.
The figure for `CC[C@H]1C2=C3C(CC[C@H]4C(OCc5ccc(F)cc5C(F)(F)F)OC[C@](C)([C@@H]34)N(C(=O)OC(C)(C)C)C2)C2COC(=O)OCC21` (stereo partly drawn) is 1.1; for `CO[C@H]1O[C@H](CO)[C@@H](OC(=O)Nc2ccccc2-c2ccccc2)[C@H](OC(=O)Nc2ccc3c(c2)OCO3)[C@@H]1OC(=O)Nc1ccc2c(c1)OCO2` it is 1.07; for `COCCCNC(=O)[C@@]1(Sc2ccc(C)cc2)CC(=O)N(C2Cc3ccccc3C2)[C@@H]1c1ccc(CO)cc1I` it is -1.16.
With `Cc1ccc(S[C@]2(C(=O)NCc3ccccc3)CC(=O)N(C(C)C)[C@@H]2c2ccc(CO)cc2I)cc1` the figure was -0.44; with `CC(C)C(O)C1C=CC2C(=O)N(C)C(=O)C2N1N(c1ccccc1)c1ccccc1` (stereo not drawn), -0.853.
Molecule `O=C1OCC=C[C@H]2OC34C=CCN(Cn5nnc6ccccc65)C(=O)[C@H]3N(CCCCCCO)C(=O)[C@@H]4[C@@H]12` (stereo partly drawn) gave a composite z-score of -0.0986.
With `COC(=O)[C@@]1(Cc2ccccc2)[C@H]2c3cc(C(=O)N4CCCC4)n(Cc4cc(F)cc5c4OCOC5)c3C[C@H]2CN1C(=O)c1ccccc1` the figure was 0.924; with `O=C(O)[C@H](Cc1ccccc1)n1cc(-c2ccccn2)nn1`, 0.596.
The figure for `CN(C)CCCNC(=O)[C@@]1(c2ccc([N+](=O)[O-])cc2)CC(=O)N(CC23CC4CC(CC(C4)C2)C3)[C@@H]1c1ccc(CO)cc1` is 1.05; for `CCOC(=O)C[C@H]1[C@H](OC(=O)c2ccc(-c3ccccc3)cc2)[C@@H](NC(=O)c2ccc3ccccc3n2)c2cc(OCCCO)ccc2N1C(=O)c1ccccc1` it is 1.05.
